# APOBEC3A inh = APOBEC3A ssDNA deaminase inhibitors, primary screen, selectivity assay for APOBEC3G inhibitor project, biochemical, FAM/TAMRA oligo cleavage fluorescence | DNA dC->dU-editing enzyme APOBEC-3A (Homo sapiens), P31941 | 330,000 compounds, 0.41% hits | inhibition, % at 20 µM | recombinant A3A, FAM/TAMRA ssDNA deamination fluorescence;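 active means at least 40% inhibition at 20 µM here, with at most 30% in a related deaminase screen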;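 further: plate controls were A3A with DMSO for no effect and wells lacking A3A enzyme for full effect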
# A3G deaminase = APOBEC3G DNA deaminase inhibitors, primary screen, biochemical, fluorescence, single-stranded DNA substrate, uHTS. DNA dC->dU-editing enzyme APOBEC-3G (Homo sapiens), Q9HC16. recombinant A3G, ssDNA deamination FAM/TAMRA fluorescence. inhibition, % at 20 µM. 330,000 compounds, 0.28% hits. AID 493012, 2011;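 active means inhibition of at least 40% at 20 µM, with no more than 30% in the related APOBEC3A deaminase screen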;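 further: plate controls were DMSO wells with A3G for no effect and wells lacking A3G enzyme for full effect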
# Target sequence (Q9HC16 whole entry, looked up): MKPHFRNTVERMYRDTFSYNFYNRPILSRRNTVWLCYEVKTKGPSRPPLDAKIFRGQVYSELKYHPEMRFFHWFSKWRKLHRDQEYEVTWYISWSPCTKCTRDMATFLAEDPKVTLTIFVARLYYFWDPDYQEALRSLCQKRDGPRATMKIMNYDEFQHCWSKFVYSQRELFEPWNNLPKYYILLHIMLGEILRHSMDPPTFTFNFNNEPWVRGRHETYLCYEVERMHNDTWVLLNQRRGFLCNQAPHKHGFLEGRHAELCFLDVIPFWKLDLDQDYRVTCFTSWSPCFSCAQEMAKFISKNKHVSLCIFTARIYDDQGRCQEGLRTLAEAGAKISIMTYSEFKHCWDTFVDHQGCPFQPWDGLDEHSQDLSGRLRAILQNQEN
# Yeast superoxide = reduction of superoxide in aged yeast, primary screen, HTS. S. cerevisiae aged cells, superoxide DHE fluorescence; active compounds read low. superoxide response (% of plate mean), % at 10 µM. 330,000 compounds, 0.18% hits;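 active means superoxide response under a set limit, about three screen SD below normal, cut at about 65% in these data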;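 further: yeast aged for seven days with compound at 30 °C before DHE staining; 100% = average MFI of all compound-treated wells on the plate with controls excluded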
# ALR H2O2 inh = inhibitors of human ALR sulfhydryl oxidase, primary screen, biochemical, H2O2 detection, HRP-luminol luminescence, single point; purified ALR, DTT oxidation; FAD-linked sulfhydryl oxidase ALR (Homo sapiens), P55789; inhibition, % (concentration not given with the values); 290,000 compounds, 3.8% hits;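 active means mean replicate inhibition above about 79%, with every replicate also reaching it, limit read from the data; inconclusive means only one of the two criteria met; inactive means mean below limit and not every replicate reaching it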
# Target sequence (P55789 whole entry, looked up): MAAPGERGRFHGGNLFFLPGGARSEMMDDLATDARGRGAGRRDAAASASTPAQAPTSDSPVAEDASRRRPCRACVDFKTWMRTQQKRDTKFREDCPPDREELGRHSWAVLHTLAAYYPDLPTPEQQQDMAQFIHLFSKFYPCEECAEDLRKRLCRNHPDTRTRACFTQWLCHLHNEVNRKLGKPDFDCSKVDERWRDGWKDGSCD
# NRP1-CendR mod = modulators of CendR peptide binding to NRP-1, primary screen, biochemical, fluorescence polarization, uHTS. 360,000 compounds, 0.85% hits. AID 602438, 2012. FAM-RPARPAR peptide binding to NRP-1. inhibition, % at 25 µM;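 active means inhibition or corrected inhibition above about 18%, plus a signal ratio from 0.5 to 1.5, limit read from the data, passing the limit was not always enough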
# PfM18AAP inh = PfM18AAP inhibitors, malaria aminopeptidase, primary screen, biochemical, QFRET, recombinant enzyme | M18 aspartyl aminopeptidase (Plasmodium falciparum 3D7) | AID 1822, 2009 | H-Glu-NHMec fluorogenic cleavage | 290,000 compounds, 1.2% hits | inhibition, % at 7.35 µM;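 active means inhibition above the campaign mean inhibition over all tested compounds plus 3 SD, cut at about 28% in these data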;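 further: 0% = plate median of test compound wells and 100% = 2 mM ZnCl2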
# Starred values were filed as active, the others as inactive; ? = inconclusive; nt = not tested or not shown. The list is not random: actives were taken first. Their share in the collection is about 5.2%.
SMILES,APOBEC3A inh,A3G deaminase,Yeast superoxide,ALR H2O2 inh,NRP1-CendR mod,PfM18AAP inh
COc1ccc(CCN2C(=O)CC(NNC(=O)c3cccc(O)c3)C2=O)cc1 (stereo not drawn),2.0,-6.5,101.3,95.0*,-7.5,2.7
CCn1c(=O)[nH]c(=O)c2c(N)c(C(=O)c3ccccc3OC)sc21,-3.5,-7.3,97.6,-0.1,-9.0,-14.4
OC1CCCN(CC(O)c2ccccc2)C1 (stereo not drawn),-0.5,-3.8,93.2,-4.8,-9.6,3.0
COc1ccc(Cl)cc1-c1n[nH]c(=S)n1C,-6.0,38.9,94.6,89.3*,9.4,26.6
CCc1ccc(-c2nc(CS(=O)CC(=O)NCCCN3CCOCC3)c(C)o2)cc1 (stereo not drawn),-0.5,-0.8,93.7,99.5*,-3.9,-2.2
Cc1ccc(S(=O)(=O)N[C@H](C(=O)OCC(=O)N2N=C(c3ccc(Cl)cc3)CC2c2ccco2)C(C)C)cc1 (stereo partly drawn),-1.7,-4.6,97.2,nt,0.5,11.0
COc1ccc(NC(=O)CSc2nc3c(c(-c4cccs4)c2C#N)CN(C)CC3)cc1OC,-4.1,-0.1,104.5,99.3*,0.6,-10.6
COCCCNC(=O)c1ccc2nc([C@@H]3O[C@H](CO)[C@H](O)[C@H](O)[C@H]3O)[nH]c2c1,nt,nt,nt,nt,6.0,nt
O=C(Nn1c(COc2ccccc2)nc2ccccc2c1=O)C(Cl)(Cl)Cl,0.7,-1.0,92.9,97.3*,1.1,7.2
COc1cc(-c2cc[n+](C)cc2)ccc1O,5.4,-3.7,97.0,99.0*,8.3,nt
CN(CCc1ccccn1)C(=O)CCC1CCCN(C(=O)c2cscn2)C1 (stereo not drawn),0.2,-4.7,99.6,2.4,3.0,2.5
CCc1c(C)nc(SCC(=O)Nc2nc(-c3ccc(OC)cc3)cs2)[nH]c1=O,-0.5,-9.2,89.6,98.9*,4.0,-3.6
Oc1ccc(Nc2nc(-c3ccc(O)cc3)cs2)cc1,-2.0,-4.3,127.4,100.0*,4.7,7.8
COC(=O)[C@@H]1C[C@H]2CC[C@H](O)C[C@H]2N1Cc1ccc(Cl)cc1,-3.1,-9.4,95.7,nt,-16.3,nt
C=CCn1c(-c2ccc(S(=O)(=O)N3CCOCC3)cc2)csc1=Nc1ccccc1,1.0,-2.0,105.8,nt,-14.1,-7.3
O=C1C=CC(=C(c2ccc(O)cc2)c2ccc(O)cc2)C=C1,23.2,27.5,171.0,98.7*,1.7,nt
Cn1c(CNC(=O)c2ccco2)nnc1SCC(=O)c1ccc(F)cc1,2.7,2.6,95.8,85.7*,3.4,-7.4
CSc1nc(C)c(Cl)c(C)c1C#N,-4.5,-5.2,101.5,-7.2,2.2,-1.6
COC(=O)c1sccc1NC(=O)c1c(C)noc1C,0.0,-5.4,104.0,-0.1,3.5,1.5
Cc1ccc2c(CC(=O)NNC(=O)c3ccncc3)coc2c1,4.0,-1.1,123.9,1.8,-8.5,nt
COc1cc(-c2cc(OC)c3c(C)oc(C)c3c(=O)c2)ccc1O,-3.2,-6.8,98.8,90.9*,-20.7,21.4
Cc1ccc2c(c1)CCCN2C(=O)c1ccco1,5.8,-4.0,77.1,-0.7,-9.6,-4.1
Cn1c(N)cc(=O)n(Cc2ccccc2)c1=O,-4.9,-9.8,nt,99.0*,-1.1,1.2
Cc1cc(SCC(N)=O)nc(SCC(=O)c2ccccc2)n1,-7.0,-6.6,120.7,nt,3.5,-10.2
CCOc1ccc(/C=C(\C#N)C(=O)NCC2CCCO2)cc1OCC (stereo not drawn),37.3,1.7,93.2,-1.8,-10.8,1.8
SMILES,APOBEC3A inh,A3G deaminase,Yeast superoxide,ALR H2O2 inh,NRP1-CendR mod,PfM18AAP inh
Cc1ccc(C2C(C#N)=C(N)Oc3n[nH]c(-c4cccs4)c32)cc1 (stereo not drawn),-2.5,-3.7,92.2,74.3,6.6,8.9
CCC(CC)c1nnc(NC(=O)C23CC4CC(CC(NC(C)=O)(C4)C2)C3)s1,-6.8,-8.9,94.1,-2.0,14.7,-1.4
CCOC(=O)c1c(N)sc(C(=O)N2CCOCC2)c1C,-3.9,-6.6,94.8,-2.5,-6.7,-9.4
CCCCCC(=O)Nc1ccc(S(=O)(=O)Nc2cc(OC)nc(OC)n2)cc1,-4.0,-9.6,95.7,-8.6,-0.4,-2.4
CC(C(=O)Nc1ccon1)N1C(=O)c2ccccc2S1(=O)=O (stereo not drawn),-2.7,-9.3,114.3,-0.7,-15.0,nt
COC(=O)c1cc2c(n1S(=O)(=O)c1ccc(C)cc1)C(=O)C(=O)c1[nH]cc(C(=O)OCc3ccccc3)c1-2,nt,nt,nt,nt,27.0*,nt
CCCCC1=CC2=CC(=O)C(C)(OC(=O)CC)C(=O)C2=CN1c1cccc(C#N)c1 (stereo not drawn),-0.1,-5.1,106.0,-61.1,6.0,nt
O=S(=O)(Nc1ccccc1O)c1ccc(-c2ccccc2)cc1,2.1,-2.9,82.9,5.5,-3.4,7.3
CCCSCC(=O)Nc1ncc2c(n1)-c1ccccc1CC2,8.5,2.4,99.0,-16.3,-15.5,3.7
CCN(CC)c1ccc(NC(=O)c2c(OC)cccc2OC)c(C)c1,-1.2,-6.2,105.3,98.9*,-2.4,13.6
O=c1c2[nH]c3ccc(F)cc3c2ncn1CCCN1CCOCC1,-1.6,-0.3,97.3,-14.6,46.6*,2.3
CSCCCNC(=S)N1CCN(c2ccc(C(C)=O)cc2)CC1,0.3,1.0,94.0,10.7,24.2*,0.5
Cc1ccn2cc(-c3cccc(NC(=O)C(C)C)c3)nc2c1,0.1,-1.3,100.7,4.2,12.5,1.8
S=c1[nH]nc(Cc2cccs2)n1-c1ccccc1Cl,-3.0,16.5,107.7,74.2,4.4,20.8
CC(C)(C)c1nc(SCC(=O)Nc2nc3c(s2)CCCC3)c2ccccc2n1,-5.5,-3.8,94.9,-36.6,14.4,2.3
CCCCc1c(O)nc(SCC(=O)c2ccccc2)n(-c2ccccc2)c1=O,-2.0,-4.6,102.2,3.5,-3.4,-14.5
CC(=O)Nc1cccc(C(=O)/C=C/c2ccc(N(C)C)cc2)c1,-34.2,-63.5,75.7,99.1*,123.8,3.6
CCCn1ncc2c(Nc3ccc(C)c(C)c3)ncnc21,4.4,-3.3,109.1,95.7*,5.1,2.4
C/C(=N\Nc1nc(C)cc(-c2ccccc2)n1)c1ccccc1,-5.0,-6.3,99.4,-1.3,10.8,1.3
Cc1ccc(OC(=O)C(C)c2cccc(C(=O)c3ccccc3)c2)cc1 (stereo not drawn),-4.2,-9.2,102.0,0.3,-7.7,-1.3
COC(=O)c1c(N)[nH]c(C(=O)c2ccccc2)c1-c1ccc(Cl)cc1,nt,nt,nt,nt,2.1,nt
CC(=O)OCC1=C(C(=O)O)N2C(=O)C(NC(=O)c3ccc(COc4c(C)cccc4Cl)o3)C2SC1 (stereo not drawn),13.8,9.5,92.6,97.6*,-17.8,15.8

# Source: PubChem BioAssay (several laboratories)
